Unmarked numbers belong to inactive results. The rule behind the calls is not given here.
Molecular target: Pantothenate synthetase (Mycobacterium tuberculosis (strain ATCC 25618 / H37Rv)) (UniProt P9WIL5)
Assay: Coupled enzyme confirmation of inhibitors against recombinant Mtb PanC (AID 375);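 note: 0% = full reaction with vehicle and 100% = no enzyme background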
Details: coupled enzyme assay; at 10 µM, active compounds read high

Pantothenate synthetase (Mycobacterium tuberculosis (strain ATCC 25618 / H37Rv)), sequence (P9WIL5 whole entry, looked up): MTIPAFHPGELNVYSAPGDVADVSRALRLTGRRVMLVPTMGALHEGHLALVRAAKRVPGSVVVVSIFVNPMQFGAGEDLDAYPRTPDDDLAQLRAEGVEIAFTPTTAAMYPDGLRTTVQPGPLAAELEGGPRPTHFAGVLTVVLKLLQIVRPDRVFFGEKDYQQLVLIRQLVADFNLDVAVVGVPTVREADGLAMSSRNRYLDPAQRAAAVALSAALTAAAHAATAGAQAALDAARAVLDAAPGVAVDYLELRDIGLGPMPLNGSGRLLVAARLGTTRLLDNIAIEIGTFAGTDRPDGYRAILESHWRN

SMILES | inhibition [%]
CCSc1nc2c(c(=O)n1CC)SC(C)C2 (stereo unspecified) | 0
COc1ccc(CN(CC(=O)NCc2ccco2)C(=O)CCC(=O)Nc2nccs2)cc1 | 0
CC(=O)CCc1ccc(OCCCCn2cncn2)cc1 | 0
O=C(c1ccc2c(c1)OCCO2)C1CCN(C(=O)c2ccc(F)cc2)CC1 | 0
COc1cc(-c2noc(-c3cccc(Cl)c3)n2)cc(OC)c1OC | 0
Cc1c(Cl)cccc1NC(=O)CCN1CCCCC1 | 0
CCOC(=O)c1c(C)oc2c1c1c(c3ccccc32)OCN(Cc2cccnc2)C1 | 6
CCc1ccccc1NC(=O)C(C#N)Cc1cccnc1 (stereo unspecified) | 0
Cc1occc1-c1nc(-c2ccncc2)no1 | 3
O=c1c2ccccc2nc2n1CCN2 | 0
COc1ccc(OC)c(C2=NOC(C(=O)Nc3cccnc3)C2)c1 (stereo unspecified) | 0
CCCn1c(-c2ccc(F)cc2)cnc1SCC(=O)O | 0
COc1ccc(C2(C(=O)Nc3c(C)n(C)n(-c4ccccc4)c3=O)CCCC2)cc1OC | 1
CC(C)NCC(O)COc1ccc(CC(N)=O)cc1 (stereo unspecified) | 0
COc1ccc(C(=O)c2coc3ccc(O)c(CN4CCCCC4)c23)cc1 | 0
CCC(=O)O[C@@H]1CC(=O)O[C@H](C)CC=CC=C[C@@H](O)[C@H](C)C[C@H](CC=O)[C@H](O[C@H]2O[C@H](C)[C@@H](O[C@H]3C[C@@](C)(O)[C@@H](OC(=O)CC)[C@H](C)O3)[C@H](N(C)C)[C@H]2O)[C@H]1OC | 4

Reference: PubChem BioAssay
